# Results reported in the supplement of paper PMC10849652.
# About 8,800 targets were measured; listed, in parts, are those with a hit and a random draw of the rest. About 0.5% of all pairs of compound and target were hits. Unmarked numbers belong to inactive results.
# Legend:
# Assay in all cases: log2 fold change, soluble protein after heating vs DMSO (PISA); higher = thermal stabilisation; K562 lysate, 10 uM; active = over 0.2 and 3.5 SD of the protein, either way, in both replicates (recomputed)
# nilotinib = compound: Cc1cn(-c2cc(NC(=O)c3ccc(C)c(Nc4nccc(-c5cccnc5)n4)c3)cc(C(F)(F)F)c2)cn1 [nilotinib]
# Procedure, shortened: (§1)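 A 30 min treatment with 10 μM compound was applied to crude K562 extract at 1 mg/mL protein in PBS pH 7.4 with 1 mM MgCl2. Heating for 3 min spanned 48°C-58°C, after which aliquots were pooled, adjusted to 0.5% NP-40 at 4°C and spun at 21,000xg for 90 min. TMTpro 16plex LC-MS/MS of the supernatant, with channel sums equalised, gave values recorded as log-two fold change in thermal stability against solvent controls, from duplicates.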
# [1] = compound: Cc1nc(Nc2n[nH]c3c2CN(C(=O)N[C@H](CN(C)C)c2ccccc2)C3(C)C)c2sccc2n1
# Procedure, shortened: as §1
# dasatinib = compound: Cc1nc(Nc2ncc(C(=O)Nc3c(C)cccc3Cl)s2)cc(N2CCN(CCO)CC2)n1 [dasatinib]
# Procedure, shortened: as §1
# [2] = compound: Cc1ncc(-c2ccnc(Nc3ccc(S(C)(=O)=O)cc3)n2)n1C(C)C
# Procedure, shortened: as §1
# [3] = compound: Cn1cc(-c2ccc3c(c2)CCN3C(=O)Cc2cccc(C(F)(F)F)c2)c2c(N)ncnc21
# Procedure, shortened: as §1
# quisinostat = compound: Cn1cc(CNCC2CCN(c3ncc(C(=O)NO)cn3)CC2)c2ccccc21 [quisinostat]
# Procedure, shortened: as §1
# tipifarnib = compound: Cn1cncc1[C@@](N)(c1ccc(Cl)cc1)c1ccc2c(c1)c(-c1cccc(Cl)c1)cc(=O)n2C [tipifarnib]
# Procedure, shortened: as §1
# [4] = compound: NC(=O)Nc1cc(-c2cccc(F)c2)sc1C(=O)N[C@H]1CCCNC1
# Procedure, shortened: as §1
# [5] = compound: NC(=O)c1cnc(N[C@@H]2CCCC[C@@H]2N)nc1Nc1cccc(-n2nccn2)c1
# Procedure, shortened: as §1
# [6] = compound: NC1(c2ccc(-c3nc4ccn5c(=O)[nH]nc5c4cc3-c3ccccc3)cc2)CCC1
# Procedure, shortened: as §1
# [7] = compound: NCC(=O)Nc1ccc(-n2nc(C(F)(F)F)cc2-c2ccc3c(ccc4ccccc43)c2)cc1
# Procedure, shortened: as §1
# vorinostat = compound: O=C(CCCCCCC(=O)Nc1ccccc1)NO [vorinostat]
# Procedure, shortened: as §1
# silmitasertib = compound: O=C(O)c1ccc2c(c1)nc(Nc1cccc(Cl)c1)c1ccncc12 [silmitasertib]
# Procedure, shortened: as §1
# [8] = compound: O=C1NC(=O)C(c2cnc3ccccn23)=C1c1cn2c3c(cc(F)cc13)CN(C(=O)N1CCCCC1)CC2
# Procedure, shortened: as §1
# entospletinib = compound: c1cn2cc(-c3ccc4cn[nH]c4c3)nc(Nc3ccc(N4CCOCC4)cc3)c2n1 [entospletinib]
# Procedure, shortened: as §1
# Sequence of UniProt Q15746 (Q15746 whole entry, looked up): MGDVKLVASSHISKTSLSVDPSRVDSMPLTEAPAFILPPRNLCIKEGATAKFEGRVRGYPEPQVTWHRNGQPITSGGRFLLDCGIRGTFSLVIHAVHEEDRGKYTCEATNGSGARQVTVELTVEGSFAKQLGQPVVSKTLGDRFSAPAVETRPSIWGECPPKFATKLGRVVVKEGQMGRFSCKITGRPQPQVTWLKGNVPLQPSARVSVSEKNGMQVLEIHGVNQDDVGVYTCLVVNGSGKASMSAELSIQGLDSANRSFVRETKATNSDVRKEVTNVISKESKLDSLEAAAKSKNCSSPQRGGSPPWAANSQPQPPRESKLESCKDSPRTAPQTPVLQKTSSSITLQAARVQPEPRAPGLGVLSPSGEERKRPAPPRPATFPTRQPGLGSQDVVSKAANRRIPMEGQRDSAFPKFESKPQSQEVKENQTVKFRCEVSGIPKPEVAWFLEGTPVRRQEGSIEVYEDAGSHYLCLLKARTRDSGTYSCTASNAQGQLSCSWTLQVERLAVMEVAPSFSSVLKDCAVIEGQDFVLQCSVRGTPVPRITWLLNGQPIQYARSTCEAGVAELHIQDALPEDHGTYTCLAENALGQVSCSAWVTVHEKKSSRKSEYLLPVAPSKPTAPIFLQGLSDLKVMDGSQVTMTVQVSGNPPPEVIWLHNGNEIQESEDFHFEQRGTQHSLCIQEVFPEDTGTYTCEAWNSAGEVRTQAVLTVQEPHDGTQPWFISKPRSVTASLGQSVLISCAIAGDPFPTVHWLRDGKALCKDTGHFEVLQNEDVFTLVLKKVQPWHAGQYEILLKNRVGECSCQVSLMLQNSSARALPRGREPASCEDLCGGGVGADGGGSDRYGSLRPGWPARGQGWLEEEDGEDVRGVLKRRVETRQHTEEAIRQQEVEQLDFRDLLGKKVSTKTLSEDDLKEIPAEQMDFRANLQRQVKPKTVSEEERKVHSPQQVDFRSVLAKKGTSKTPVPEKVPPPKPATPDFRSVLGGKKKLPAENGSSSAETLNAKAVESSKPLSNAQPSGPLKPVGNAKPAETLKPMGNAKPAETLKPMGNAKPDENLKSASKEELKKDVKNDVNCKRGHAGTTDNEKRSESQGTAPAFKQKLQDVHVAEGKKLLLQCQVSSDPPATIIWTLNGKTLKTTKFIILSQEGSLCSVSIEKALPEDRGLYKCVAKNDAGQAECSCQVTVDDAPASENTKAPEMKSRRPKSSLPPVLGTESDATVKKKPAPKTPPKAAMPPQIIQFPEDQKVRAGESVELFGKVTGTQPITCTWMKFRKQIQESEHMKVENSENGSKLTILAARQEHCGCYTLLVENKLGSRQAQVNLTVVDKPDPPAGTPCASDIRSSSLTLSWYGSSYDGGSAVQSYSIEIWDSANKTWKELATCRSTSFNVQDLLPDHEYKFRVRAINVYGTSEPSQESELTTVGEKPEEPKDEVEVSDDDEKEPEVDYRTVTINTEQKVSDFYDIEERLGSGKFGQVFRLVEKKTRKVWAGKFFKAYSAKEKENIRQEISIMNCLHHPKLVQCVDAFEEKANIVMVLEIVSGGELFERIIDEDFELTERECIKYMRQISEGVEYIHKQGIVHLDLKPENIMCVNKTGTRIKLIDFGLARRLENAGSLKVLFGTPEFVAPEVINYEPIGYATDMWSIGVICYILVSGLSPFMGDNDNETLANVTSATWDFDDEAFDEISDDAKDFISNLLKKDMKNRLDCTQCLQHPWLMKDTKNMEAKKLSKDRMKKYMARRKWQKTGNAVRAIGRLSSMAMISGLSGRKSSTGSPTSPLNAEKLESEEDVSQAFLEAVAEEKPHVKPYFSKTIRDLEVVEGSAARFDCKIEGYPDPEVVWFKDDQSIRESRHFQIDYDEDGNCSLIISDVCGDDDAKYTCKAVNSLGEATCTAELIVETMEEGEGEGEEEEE
# Sequence of UniProt Q9BZ23 (Q9BZ23 whole entry, looked up): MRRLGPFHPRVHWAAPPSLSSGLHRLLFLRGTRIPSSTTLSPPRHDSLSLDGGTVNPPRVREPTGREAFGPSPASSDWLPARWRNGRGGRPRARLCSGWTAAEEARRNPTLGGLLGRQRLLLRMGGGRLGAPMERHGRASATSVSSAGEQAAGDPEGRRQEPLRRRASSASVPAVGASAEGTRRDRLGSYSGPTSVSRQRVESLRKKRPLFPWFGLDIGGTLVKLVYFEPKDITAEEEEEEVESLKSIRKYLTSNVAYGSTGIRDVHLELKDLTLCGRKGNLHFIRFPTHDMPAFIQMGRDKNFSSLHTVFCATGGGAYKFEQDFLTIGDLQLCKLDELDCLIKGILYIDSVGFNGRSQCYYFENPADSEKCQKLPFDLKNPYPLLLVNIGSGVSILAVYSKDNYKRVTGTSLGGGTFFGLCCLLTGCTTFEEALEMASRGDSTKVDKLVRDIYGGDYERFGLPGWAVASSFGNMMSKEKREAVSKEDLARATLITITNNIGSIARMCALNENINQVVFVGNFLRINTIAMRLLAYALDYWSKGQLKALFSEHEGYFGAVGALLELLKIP
# Sequence of UniProt P13533 (P13533 whole entry, looked up): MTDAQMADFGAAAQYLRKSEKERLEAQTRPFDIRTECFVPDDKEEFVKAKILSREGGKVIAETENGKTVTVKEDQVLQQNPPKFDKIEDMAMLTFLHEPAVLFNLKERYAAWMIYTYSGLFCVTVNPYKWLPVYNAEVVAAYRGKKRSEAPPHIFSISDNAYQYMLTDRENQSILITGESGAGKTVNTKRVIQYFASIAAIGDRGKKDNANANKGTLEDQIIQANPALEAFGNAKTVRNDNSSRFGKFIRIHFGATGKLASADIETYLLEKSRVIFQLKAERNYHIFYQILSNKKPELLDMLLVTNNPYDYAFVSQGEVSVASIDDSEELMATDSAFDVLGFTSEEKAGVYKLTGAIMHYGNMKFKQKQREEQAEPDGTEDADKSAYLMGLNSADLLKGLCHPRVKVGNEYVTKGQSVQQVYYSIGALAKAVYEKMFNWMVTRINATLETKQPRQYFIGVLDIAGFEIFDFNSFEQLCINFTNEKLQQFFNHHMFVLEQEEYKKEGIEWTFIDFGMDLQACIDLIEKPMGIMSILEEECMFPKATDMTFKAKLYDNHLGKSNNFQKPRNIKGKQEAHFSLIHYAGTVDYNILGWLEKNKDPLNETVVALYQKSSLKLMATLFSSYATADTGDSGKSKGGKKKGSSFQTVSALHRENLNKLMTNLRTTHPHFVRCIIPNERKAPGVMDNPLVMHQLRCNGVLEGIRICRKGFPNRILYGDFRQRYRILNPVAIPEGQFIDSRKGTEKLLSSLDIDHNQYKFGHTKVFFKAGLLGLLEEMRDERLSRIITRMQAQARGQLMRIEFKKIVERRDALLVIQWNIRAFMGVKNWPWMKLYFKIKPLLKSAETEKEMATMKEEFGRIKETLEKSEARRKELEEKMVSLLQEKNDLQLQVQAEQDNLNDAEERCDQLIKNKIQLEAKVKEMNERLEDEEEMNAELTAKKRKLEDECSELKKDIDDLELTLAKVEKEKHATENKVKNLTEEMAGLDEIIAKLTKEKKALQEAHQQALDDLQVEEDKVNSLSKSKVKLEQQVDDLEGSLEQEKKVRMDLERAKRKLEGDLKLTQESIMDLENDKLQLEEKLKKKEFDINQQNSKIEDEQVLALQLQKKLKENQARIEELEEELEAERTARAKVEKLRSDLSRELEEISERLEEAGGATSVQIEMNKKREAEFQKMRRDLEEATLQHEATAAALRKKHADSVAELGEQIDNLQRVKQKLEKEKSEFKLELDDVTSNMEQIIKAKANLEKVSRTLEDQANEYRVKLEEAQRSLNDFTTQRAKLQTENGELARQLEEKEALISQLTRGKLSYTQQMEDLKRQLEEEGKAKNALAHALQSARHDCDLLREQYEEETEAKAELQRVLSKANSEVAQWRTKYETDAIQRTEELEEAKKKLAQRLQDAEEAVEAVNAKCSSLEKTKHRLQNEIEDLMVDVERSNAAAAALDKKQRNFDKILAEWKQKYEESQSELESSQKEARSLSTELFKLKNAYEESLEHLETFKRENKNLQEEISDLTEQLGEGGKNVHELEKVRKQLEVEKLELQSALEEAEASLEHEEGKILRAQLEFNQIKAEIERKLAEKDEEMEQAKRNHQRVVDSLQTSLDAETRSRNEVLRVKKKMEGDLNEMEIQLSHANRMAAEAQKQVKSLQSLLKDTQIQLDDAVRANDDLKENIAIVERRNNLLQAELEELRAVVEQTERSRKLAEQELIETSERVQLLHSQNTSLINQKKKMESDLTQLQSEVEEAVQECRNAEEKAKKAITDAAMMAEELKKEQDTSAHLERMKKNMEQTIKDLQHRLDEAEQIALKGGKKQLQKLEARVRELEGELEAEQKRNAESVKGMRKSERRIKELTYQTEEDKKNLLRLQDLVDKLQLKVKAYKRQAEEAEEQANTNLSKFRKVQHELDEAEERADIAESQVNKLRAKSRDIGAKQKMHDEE
# Sequence of UniProt Q9UDX5 (Q9UDX5 whole entry, looked up): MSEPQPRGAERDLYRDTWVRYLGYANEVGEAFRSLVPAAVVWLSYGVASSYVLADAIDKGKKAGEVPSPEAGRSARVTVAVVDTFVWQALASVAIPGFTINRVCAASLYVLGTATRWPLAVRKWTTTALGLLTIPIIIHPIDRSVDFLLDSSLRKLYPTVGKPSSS
# Sequence of UniProt Q5TEU4 (Q5TEU4 whole entry, looked up): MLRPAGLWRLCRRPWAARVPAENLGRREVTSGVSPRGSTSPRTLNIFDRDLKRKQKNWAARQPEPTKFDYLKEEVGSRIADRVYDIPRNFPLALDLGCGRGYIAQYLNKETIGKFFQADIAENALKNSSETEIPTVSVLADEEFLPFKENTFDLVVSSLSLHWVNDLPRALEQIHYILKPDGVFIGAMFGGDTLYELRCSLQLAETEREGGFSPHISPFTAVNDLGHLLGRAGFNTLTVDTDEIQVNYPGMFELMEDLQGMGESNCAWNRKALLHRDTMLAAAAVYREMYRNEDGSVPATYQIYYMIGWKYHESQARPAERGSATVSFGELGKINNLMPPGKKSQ
# Sequence of UniProt O60829 (O60829 whole entry, looked up): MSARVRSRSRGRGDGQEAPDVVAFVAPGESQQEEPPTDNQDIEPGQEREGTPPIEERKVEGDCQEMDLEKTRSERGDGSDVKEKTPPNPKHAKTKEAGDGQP
Target,log2 fold change (nilotinib),log2 fold change [1],log2 fold change (dasatinib),log2 fold change [2],log2 fold change [3],log2 fold change (quisinostat),log2 fold change (tipifarnib),log2 fold change [4],log2 fold change [5],log2 fold change [6],log2 fold change [7],log2 fold change (vorinostat),log2 fold change (silmitasertib),log2 fold change [8],log2 fold change (entospletinib)
PARG (UniProt Q86W56),0.006,0.017,-0.033,0.007,-0.004,-0.081,-0.007,0.097,0.006,0.006,0.006,-0.363 (active),-0.035,0.018,0.006
MYBL2 (UniProt P10244),,,-0.055,,-0.012,-0.071,,-0.021,,-0.015,-0.03,-0.333 (active),0.003,0.008,0.025
NUF2 (UniProt Q9BZD4),-0.011,0.002,-0.044,-0.005,0.017,-0.012,0.003,0.061,0.013,-0.014,0.005,-0.242 (active),0.017,0.008,0.016
PAGE4 (UniProt O60829),,,-0.086,,-0.035,-0.097,,0.036,0.04,0.004,,-0.425 (active),0.06,-0.074,-0.054
OSBPL1A (UniProt Q9BXW6),-0.07,-0.02,-0.044,-0.051,-0.027,-0.147,0.015,0,-0.024,-0.388 (active),,0.128,-0.19,-0.14,
MT-ATP8 (UniProt P03928),0.055,0.177,,0.214,,0.043,0.085,0.056,-0.067,-0.084,0.056,0.155,-0.026,0.08,-0.009
MUC5AC (UniProt P98088),0.02,0.048,,0.128,,,-0.593 (active),,,,,,,,
NSUN7 (UniProt Q8NE18),,,,,,-0.573 (active),,0.01,0.009,-0.031,0.241,-0.003,0.005,-0.108,-0.042
PARD3B (UniProt Q8TEW8),,,0.051,,-0.095,,,,,0.174,,-0.585 (active),-0.209,,
NAA16 (UniProt Q6N069),0.068,-0.139,-0.042,0.039,0.071,,-0.015,,0.08,,0.43,,,,-0.018
MTFP1 (UniProt Q9UDX5),0.044,-0.021,0.069,0.043,0.008,0.133,-0.014,0.02,-0.103,-0.004,-0.04,0.102,-0.007,0.02,-0.009
MYO10 (UniProt Q9HD67),-0.019,-0.021,,0.126,,0.074,-0.063,-0.051,,-0.161,0.401,-0.038,0,0.159,
ORC3 (UniProt Q9UBD5),0.038,-0.062,,0.059,,,-0.084,,-0.053,,,,,,
NR3C1 isoform 3 (UniProt P04150),-0.021,-0.069,-0.042,0.044,-0.014,-0.032,-0.038,0.035,0.03,-0.021,-0.124,,0.05,0.046,-0.064
NSA2 (UniProt O95478),0.102,-0.04,-0.323,-0.08,-0.113,,-0.004,,0.076,-0.15,0.035,-0.073,-0.042,,0.208
PAPOLG (UniProt Q9BWT3),0.025,-0.025,-0.023,0.031,0.079,-0.056,0.079,-0.054,,0.445,-0.037,-0.369 (active),0.209,0.066,-0.013
NOCT (UniProt Q9UK39),-0.045,0.011,0.013,-0.084,0.017,0,0.061,0.043,0.004,-0.014,,-0.886 (active),0.004,-0.036,-0.301

Target,log2 fold change (nilotinib),log2 fold change [1],log2 fold change (dasatinib),log2 fold change [2],log2 fold change [3],log2 fold change (quisinostat),log2 fold change (tipifarnib),log2 fold change [4],log2 fold change [5],log2 fold change [6],log2 fold change [7],log2 fold change (vorinostat),log2 fold change (silmitasertib),log2 fold change [8],log2 fold change (entospletinib)
NUDT6 (UniProt P53370),,,-0.013,,0.032,0.021,,-0.03,,-0.058,0.128,0.038,-0.096,0.02,-0.225
NUMB isoform 2 (UniProt P49757),-0.293,-0.07,0.227,0.225,-0.127,,-0.068,,,,,,,,
MYLK (UniProt Q15746),0.138,-0.197,,-0.108,,0.048,-0.035,-0.175,0.079,,-0.312,,,-0.294,-0.096
P2RY1 (UniProt P47900),,,0.012,,-0.027,,,,-0.182,0.004,,0.04,0.13,,-0.064
MTHFD1 (UniProt V9GZ32),-0.43,-0.802,,-0.041,,,0.188,,-0.185,,,,,,
NUB1 isoform 2 (UniProt Q9Y5A7),,,,,,0.205,,-0.019,,,,,,-0.068,
NR2C2 isoform 2 (UniProt P49116),,,-0.033,,0.064,-0.054,,0.04,-0.025,-0.048,-0.024,-0.233,0.041,0.008,0.028
ORC1 (UniProt Q13415),,,,,,,,,,,,,,,-0.047
MYH6 (UniProt P13533),,,,,,-0.007,,0.082,0.092,-0.114,,0.209,-0.053,0.188,0.102
NTMT1 (UniProt S4R338),,,,,,,,,-0.027,,,,,,
NDUFAF5 (UniProt Q5TEU4),,,0.02,,-0.061,-0.078,,0.114,-0.034,-0.042,-0.023,0.065,0.002,-0.006,-0.046
NPLOC4 (UniProt I3L3I1),,,0.057,,-0.116,-0.986 (active),,0.196,,,,,,0.253,-0.146
NFAT5 isoform 4 (UniProt O94916),,,,,,0.014,,0.012,,,,,,-0.062,
NRIP1 (UniProt P48552),0.035,-0.127,0.135,0.035,0,-0.437,-0.03,0.083,0.022,-0.048,,0.274,0,0.06,
NQO1 (UniProt P15559),0.051,-0.031,0.244,0.022,-0.104,0.021,0.042,0.042,-0.027,0.056,0.008,-0.132,0.038,0.023,-0.027
PANK2 (UniProt Q9BZ23),-0.068,-0.111,0.135,0.001,-0.032,0.045,0.126,-0.053,-0.005,,0,,,-0.012,-0.023
